# Experimental data from PubChem BioAssay (NCI).
# Compounds without any hit were thinned out: in the full panel of roughly 79,000, 15% have a hit. Unmarked numbers belong to inactive results. The source made the active and inactive calls. Cut-off read from the data, not from the text of the source: active = growth inhibition above about 70%; inactive = the rest.
# Experiments:
# [1] = NCI Yeast Anticancer Drug Screen. Data for the rad50 strain (AID 155);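 note: 0% = growth of vehicle-only cultures of the same strain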; details: S. cerevisiae rad50 strain growth inhibition, active compounds read high
# Procedure, shortened: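 A DNA repair-deficient yeast mutant serves as the test organism; compound-induced growth inhibition is calculated against vehicle-treated cells.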
# [2] = NCI Yeast Anticancer Drug Screen. Data for the mec2-1 strain (AID 157); details: S. cerevisiae mec2-1 strain, active compounds read high
# Procedure, shortened: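 Each compound was tested on mec2-1 yeast, a strain altered in DNA damage repair or cell cycle control. Growth inhibition is reported relative to vehicle.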
# [3] = NCI Yeast Anticancer Drug Screen. Data for the sgs1 mgt1 strain (AID 161);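 note: 0% = growth of cultures given vehicle only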; details: S. cerevisiae sgs1 mgt1 strain, active compounds read high
# Procedure, shortened: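 Mutant yeast exposed to compound; growth scored against vehicle-only wells.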
# [4] = NCI Yeast Anticancer Drug Screen. Data for the cln2 rad14 strain (AID 165);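 note: 0% = growth equal to vehicle treated cultures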; details: S. cerevisiae cln2 rad14 strain, active compounds read high
# Procedure, shortened: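 Test compounds were added to cln2 rad14 yeast cultures; inhibition of growth was then determined by comparison with vehicle treatment.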
# [5] = NCI Yeast Anticancer Drug Screen. Data for the bub3 strain (AID 167); details: S. cerevisiae bub3 mutant strain, active compounds read high
# Procedure, shortened: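 Inhibition values come from growth of compound-treated mutant yeast normalised to vehicle-treated controls.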
# [6] = NCI Yeast Anticancer Drug Screen. Data for the mlh1 rad18 strain (AID 175); details: S. cerevisiae mlh1 rad18 strain growth inhibition, active compounds read high
# Procedure, shortened: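 Inhibition values reflect reduced growth of mutant yeast versus vehicle-treated controls following compound exposure; the mutations affect DNA damage repair.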
# [7] = at 5.0 µM (retest, dose inferred, filed as 0.5)
# [8] = at 50.0 µM (retest, dose inferred, filed as 5.0)
Compound,"growth inhibition [1, 7]","growth inhibition [1, 8]",growth inhibition ([1]; at 50.0 µM),"growth inhibition [2, 7]","growth inhibition [2, 8]",growth inhibition ([2]; at 50.0 µM),"growth inhibition [3, 7]","growth inhibition [3, 8]",growth inhibition ([3]; at 50.0 µM),"growth inhibition [4, 7]","growth inhibition [4, 8]",growth inhibition ([4]; at 50.0 µM),"growth inhibition [5, 7]","growth inhibition [5, 8]",growth inhibition ([5]; at 50.0 µM),"growth inhibition [6, 7]","growth inhibition [6, 8]",growth inhibition ([6]; at 50.0 µM)
CCn1c(O)c(C=Nc2ccccc2)s/c1=N/Nc1nc(-c2ccc(O)c(O)c2)cs1,0%,21%,57%,-22%,1%,48.4%,-6%,11%,72.2% (active),-10%,6%,41.5%,-7%,38%,79% (active),-17%,25%,66%
CCCCC1=NCCc2c1cc1c([nH]c3ccccc31)c2C,-3%,57%,9.2%,-19%,7%,46.2%,-8%,85% (active),52.5%,-1%,26%,48%,-3%,35%,76% (active),3%,97% (active),56.4%
NC(=S)c1cccc(C2Nc3ccccc3O2)c1 (configuration not stated),-1%,24%,75.1% (active),0%,11%,44%,9%,18%,39.1%,0%,30%,37.7%,47%,68%,81.7% (active),37%,61%,76.3% (active)
CCCCCc1cc(C(=O)OC/C(C)=N/O)c2ccccc2n1,-5%,90% (active),97.2% (active),-9%,95% (active),97.5% (active),-6%,91% (active),96.5% (active),-5%,92% (active),83.2% (active),-6%,93% (active),97.8% (active),-6%,93% (active),97.4% (active)
O=C1c2ccccc2C(=O)N1CCn1ccc(NC(c2ccccc2)(c2ccccc2)c2ccccc2)nc1=O,48%,48%,66.3%,28%,28%,74.9% (active),50%,50%,67.2%,5%,5%,80.6% (active),27%,27%,79.2% (active),44%,44%,65.3%
O=c1[nH]n(CCc2ccccn2)c(=O)c(Cl)c1Cl,-5%,-5%,9.25%,-9%,-1%,1.95%,-3%,-26%,12.4%,2%,6%,-6.2%,2%,7%,-11.2%,-17%,13%,-17.2%
CC(C)=CCC(OC(=O)CC(C)C)C1=CC(=O)c2c(O)ccc(O)c2C1=O (configuration not stated),-1%,99% (active),87.3% (active),1%,99% (active),89.2% (active),1%,99% (active),89.7% (active),-17%,99% (active),82.2% (active),2%,99% (active),86% (active),1%,99% (active),87.4% (active)
Cc1ccc(O)c(C(c2ccc([N+](=O)[O-])cc2)c2cc(C)ccc2O)c1,68%,95% (active),91.2% (active),90% (active),98% (active),92.9% (active),51%,57%,39%,73% (active),53%,89.7% (active),93% (active),52%,90.9% (active),84% (active),96% (active),91.3% (active)
Cc1ccc2c(c1)SSc1ccc(C)cc1SS2,78% (active),92% (active),81% (active),42%,94% (active),27.9%,35%,94% (active),75.7% (active),84% (active),91% (active),55.5%,79% (active),93% (active),73.2% (active),66%,93% (active),64.8%
CCOC(=O)CN1CCCC(C(=O)CC2(O)C3(Cl)C4(Cl)C5(Cl)C(Cl)(Cl)C6(Cl)C4(Cl)C2(Cl)C6(Cl)C53Cl)C1 (configuration not stated),62%,98% (active),52.5%,54%,99% (active),49.9%,61%,99% (active),55%,36%,99% (active),71.2% (active),59%,99% (active),48.5%,87% (active),99% (active),50.3%
Cc1ccc(S(=O)(=O)N/N=C/c2cc(I)cc([N+](=O)[O-])c2O)cc1,17%,91% (active),89.3% (active),13%,92% (active),95.8% (active),23%,93% (active),97.7% (active),9%,94% (active),91.3% (active),8%,97% (active),88.8% (active),21%,94% (active),96.5% (active)
COc1ccc(-c2cc(=O)c3c(C)ccnc3[nH]2)cc1,58%,58%,87.2% (active),43%,43%,83.2% (active),54%,54%,82.5% (active),20%,20%,65.8%,25%,25%,81.8% (active),39%,39%,81.5% (active)
S=C(Nc1ccccc1)[S][Sb]([S]C(=S)Nc1ccccc1)[c]1ccccc1,-5%,80% (active),41.4%,-6%,98% (active),20%,-56%,77% (active),43.1%,-8%,34%,12.1%,-11%,25%,3.15%,-2%,94% (active),63.4%
O=C(O)c1ccccc1/C=C1\Cc2ccc3c(c2C1=O)CCCC3,18%,18%,81.6% (active),6%,6%,83.1% (active),6%,6%,81.3% (active),-4%,-4%,85.5% (active),-5%,-5%,81.5% (active),12%,12%,79.9% (active)
C/C(=N\NC(=S)N1CCCC1)c1cnccn1,61%,98% (active),98.8% (active),56%,99% (active),99% (active),77% (active),98% (active),99.3% (active),74% (active),98% (active),97.7% (active),33%,97% (active),99% (active),80% (active),98% (active),99.1% (active)
O=[N+]([O-])c1ccccc1N=Nc1c(O)[nH]c2cccc(C(F)(F)F)c12,50%,86% (active),93.9% (active),52%,81% (active),18.5%,60%,90% (active),83.5% (active),-60%,92% (active),50.2%,47%,77% (active),46.5%,84% (active),97% (active),95.1% (active)
Oc1cccc2cc(Br)cnc12,24%,99% (active),84% (active),-17%,99% (active),91.6% (active),-10%,99% (active),81.5% (active),2%,99% (active),88.8% (active),-25%,99% (active),88.2% (active),21%,99% (active),74.7% (active)
CCC[CH2][Sn]([CH2]CCC)([O]C(=O)C1CCC(=O)N1)[O]C(=O)C1CCC(=O)N1 (configuration not stated),93% (active),93% (active),90.3% (active),94% (active),94% (active),90.7% (active),91% (active),91% (active),90% (active),96% (active),96% (active),91% (active),94% (active),94% (active),90.9% (active),95% (active),95% (active),88.7% (active)
CCCCN=C(c1ccc(O)cc1)c1ccc(OC)cc1O,-4%,20%,42.7%,-1%,15%,18.6%,-2%,37%,64.1%,-3%,20%,26.6%,-5%,42%,58%,-4%,22%,36%
